Measurements taken from PubChem BioAssay AID687020 (Broad Institute, 2013).
The campaign covered roughly 1,400 compounds. About 100 (7.1%) were called active. Not all results are given here. Measured potencies and affinities stand elsewhere. Values without a mark were called inactive. How the calls were made is not given here.

Experiment: Vero cell toxicity, dose response, cytotoxicity control, plate reader, cherry-pick samples (AID 687020);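 further: compounds incubated with cells for three days before luminescence read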
Details: Vero cells toxicity; series mostly up to 19.5 µM; activity change, negative = toxicity: at the top concentration

SMILES	activity change, negative = toxicity [%]
Cc1noc(C)c1NC(=O)N(C)C[C@H]1OCCCC[C@H](C)Oc2ccc(NC(=O)NC(C)C)cc2C(=O)N([C@H](C)CO)C[C@@H]1C	-12.9
CCOC(=O)c1cn(CC)c2cc3c(cc2c1=O)OCO3	-2.25
Cc1ccc(NC(=O)c2cc(-c3cc(Cl)ccc3C)n[nH]2)cc1NS(C)(=O)=O	9.63
O=C(NCc1ccccc1)[C@H]1CCCN1C(=O)[C@@H]1CCCN1C(=O)c1ccc(Cl)cc1Cl	-23.7
O=C(NCc1ccccc1)c1ccccc1	-0.227
Cc1noc(C)c1NC(=O)Nc1cccc2c1O[C@@H](CN(C)S(=O)(=O)c1ccc(F)cc1)[C@@H](C)CN([C@@H](C)CO)C2=O	-3.08
C=CCOc1ccccc1CNn1c(C)n[nH]c1=S	-9.09
Fc1ccc(CNC2CCN(Cc3ccccc3)CC2)cc1	0.52
CN(Cc1ccccc1)C(=O)c1nc[nH]c1C(=O)N1CCN(C(=O)OC(C)(C)C)CC1	-6.81
COC(=O)C[C@H]1CC[C@H]2[C@@H](COc3ccc(NC(=O)c4cnccn4)cc3C(=O)N2C)O1	1.66
CCCCOc1ccc(C(=O)NCCOc2cccc(OC)c2)cc1	-4.01
CS(=O)(=O)NCc1ccc(C(=O)NCCOc2ccccc2)cc1	2.03
Cc1c(Cl)cccc1NC(=O)CNC(=O)C1CC(=O)N(C2CCCC2)C1 (centres undefined)	-10.4
Cc1noc(C)c1NC(=O)Nc1ccc2c(c1)C(=O)N([C@@H](C)CO)C[C@H](C)[C@@H](CN(C)C(=O)CCCN(C)C)OCCCC[C@@H](C)O2	-1.38
CN(C)CCCNC(=O)OC1CC2CC1[C@H]1CCCCN1C2=O (some centres undefined)	-2.19
CCCNC(=O)OC1CC2CC1[C@H]1CCCCN1C2=O (some centres undefined)	2.02
O=C(NCc1ccccn1)C(=O)NCC1OCCN1S(=O)(=O)c1ccc(Br)cc1 (centres undefined)	-6.28
COc1ccc(Cl)cc1NC(=O)CN(C)C(=O)C1COc2ccccc2O1 (centres undefined)	-15.1
Cc1noc(C)c1S(=O)(=O)Nc1ccc2c(c1)C(=O)N([C@@H](C)CO)C[C@@H](C)[C@H](CN(C)C(=O)Nc1ccccc1)OCCCC[C@@H](C)O2	-5.09
Cc1cc(C)n2c(NC3CCCCC3)c(-c3ccccn3)nc2n1	-7.23
Cc1cc(C)n2c(Nc3ccc4c(c3)OCCO4)c(CC(C)C)nc2n1	-21.1
Cc1ccc(S(=O)(=O)N2CCN(C(=O)C(O)c3ccccc3)CC2)cc1 (centres undefined)	-18.2
COC(=O)C[C@@H]1OC[C@H](Cc2ccccc2)N1S(=O)(=O)c1ccc(C)cc1	-39.2
Cc1ccc(S(=O)(=O)N2CCN(C(=O)COC(=O)Cc3ccc(Cl)cc3)CC2)c(C)c1	-17.2

SMILES	activity change, negative = toxicity [%]
COc1ccc(C(C(=O)NCc2ccccc2)n2c(-c3ccncc3)nc3ccccc32)cc1 (centres undefined)	-13
CN(C)c1ccc(CNS(=O)(=O)c2ccc3c(c2)C(C)(C)C(=O)N3C)cc1	-30.9
C[C@H]1CCCCO[C@H](CN(C)S(=O)(=O)c2ccc(Cl)cc2)[C@@H](C)CN([C@@H](C)CO)C(=O)c2cc(NC(=O)Cc3ccccc3)ccc2O1	-3.01
COc1ccccc1CCNS(=O)(=O)CCNC(=O)c1ccc2c(c1)OCO2	-4.31
COc1ccc(OC)c(S(=O)(=O)N2CCN(c3c(C)cccc3C)CC2)c1	-9.78
COc1ccc(-c2cnc3c(NC(C)=O)cc(-c4ccccc4OC)cn23)cc1OC	0.032
COc1ccc(C2=Nn3c(nnc3-c3ccccc3Cl)SC2)cc1OCC1CC1	-15.7
CCCNC(=O)N1C[C@H](O)COC[C@@H]2O[C@@H](CC(=O)N3CCOCC3)CC[C@H]21	-2.31
COc1ccc(C(C)(NC(C)=O)c2nc(-c3cccc(F)c3)cs2)cc1 (centres undefined)	-2.95
O=C(CCc1nc2ccccc2c(=O)[nH]1)N1CCCc2ccccc21	-7.68
C[C@@H]1CN([C@@H](C)CO)C(=O)c2cc(C#CCc3ccccc3)cnc2O[C@@H]1CN(C)C(=O)C1CCOCC1	2.03
c1ccc(-c2csc(-c3ccc(-c4csnn4)cc3)n2)cc1	-16.9
O=C(NCC1CC1)C1(S(=O)(=O)c2ccccc2)CC=CC1	3.88
CCOC(=O)CN1CC23C=CC(O2)C(C(=O)NCCc2ccccc2)C3C1=O (centres undefined)	-11
CCOC(=O)N1CCN(Cc2nc3cc(NC(=O)CC)ccc3n2CC)CC1	-25.9
COc1cc(NC(C)=O)c2ncccc2c1Br	-17.8
COc1ccc(CN2CCC[C@]3(N[C@H](c4ccc(OC)cc4)[C@@H]4C(=O)N(C)C(=O)[C@@H]43)C2=O)cc1	-3.12
O=C(O)CNC(=O)c1ccc(NS(=O)(=O)c2ccc3ccccc3c2)cc1	-5.7
Cc1cc(Br)ccc1NC(=O)CN(C)C(=O)COc1cccc2c1OC(C)(C)C2	-22.1
O=C1N2CCCCC1(c1ccccc1)CCCC2	-13.6
COCCCN1C(=O)C(CC(=O)NC2CCCCC2)CC(C(=O)N(C(C)C)C(C)C)=C1C (centres undefined)	-16.2
COc1ccc(N(CC(=O)N2CCN(C)CC2)S(=O)(=O)c2cc(C)ccc2OC)cc1Cl	-25.7
O=C(Nc1ccc(S(=O)(=O)NC2=NCCCCC2)cc1)c1cccs1	-6.51
COc1ccc(-c2ccccc2)cc1NC(=O)c1cccs1	-35

SMILES	activity change, negative = toxicity [%]
CC(C)NC(=O)N(C)C[C@@H]1Oc2ccc(NC(=O)Cc3cn(C)c4ccccc34)cc2C(=O)N([C@@H](C)CO)C[C@H]1C	9.26
OC(COC(c1ccc(Cl)cc1)c1ccc(Cl)cc1)CN1CCN(c2ccccn2)CC1 (centres undefined)	-12.4
CCN(CC)c1ccc(/C=N/N2C(=O)c3ccccc3C2=O)c(O)c1	1.43
COc1cccc(NC(=O)CCN2C(=O)C3CC=CCC3C2=O)c1 (centres undefined)	-2.23
CCc1ccccc1OCC(=O)NNCC(=O)Nc1cccc(C#N)c1	-25.6
CC(=O)N1[C@H](CO)[C@@H](c2ccc(-c3cccc(F)c3)cc2)[C@H]1CNC(=O)C1CC1	1.3
COc1ccc([C@H]2C[C@@H](n3cc(C4CC4)nn3)[C@H](O)CN2Cc2cccs2)cc1	-10.8
C[C@H](NC(=O)C1CCN(S(=O)(=O)c2ccccc2)CC1)C(=O)NCc1cccnc1	-1.95
COc1ccc(C(=O)N2CCCCC2c2cc(C(=O)NCc3cccnc3)no2)cc1 (centres undefined)	-22.5
CC(C)[C@H](NC(=O)c1cccs1)C(=O)N1CCC[C@H]1C(=O)NCc1ccccc1	1.98
O=C(Nc1ccc2c(c1)CCC2)c1ccccc1	-24.3
Cc1cccc(C(=O)OCC(=O)NCc2ccc(Cl)cc2)c1	3.4
CN1CCC(=O)N([C@H](COc2ccccc2)Cc2ccccc2)CC1	-32.2
CSc1ccccc1OCc1cc(C(=O)N2CCc3[nH]cnc3C2c2ccccn2)no1 (centres undefined)	-6.11
CN1C(c2ccccc2)CCOS1(=O)=O (centres undefined)	-1.7
C=CCOc1ccc(CNCc2cccnc2)cc1OCC	-10
Cc1nc2c(OCCC3CCCCC3)cccn2c1N(C)C(=O)CCC1CCCC1	-28
Cc1csc(-c2nc3ccccc3n2C(C(=O)NC(C)(C)C)c2ccccc2)c1 (centres undefined)	-16
Cc1ccc(-c2nc3ccccc3n2C(C(=O)NC(C)(C)C)C2CC2)cc1 (centres undefined)	-7.18
CCOc1ccc(OCC(=O)N(C)c2c(N)n(Cc3ccccc3)c(=O)[nH]c2=O)cc1	-14.1
CC#CCN1C(=O)N[C@@H](c2ccccc2)C(C(=O)OC)=C1C	-21.8
C[C@@H]1CN([C@H](C)CO)C(=O)c2cc(NC(=O)c3ccncc3)ccc2O[C@@H](C)CCCCO[C@H]1CN(C)C	-1.49
COc1ccc2c(=O)cc(-c3ccncc3)oc2c1OC	-13.6
CCOC(=O)C1=C(C)NC(=O)C(C#N)C1c1ccncc1 (centres undefined)	-5.8

SMILES	activity change, negative = toxicity [%]
Cc1cc(OCC(=O)NC2CC(C)(C)NC(C)(C)C2)c(C)cc1Br	12.8
CCc1cc(=O)oc2cc(OCC(=O)NC3CC(C)(C)NC(C)(C)C3)ccc12	-15.9
CCOC(=O)C1(Cc2ccccc2C)CCCN(C(=O)c2cc(C3CC3)[nH]n2)C1 (centres undefined)	-27.9
N#CC(Cc1ccccc1OC(F)F)c1nc2ccccc2[nH]1 (centres undefined)	-9.96
CC(=O)NC[C@H]1[C@H](c2ccc(-c3ccccc3F)cc2)[C@@H](CO)N1C(=O)C1CC1	-10.5
O=C(COC(=O)c1ccc2c(c1)OCO2)NC1CCCCC1	-7.5
COCCNC(=O)C1(C)CCCN(C(=O)c2ccc(C(F)(F)F)cc2)C1 (centres undefined)	-9.24
CO[C@@H]1CN(C)C(=O)c2cc(NC(=O)c3ccccc3)ccc2OC[C@H](C)N(C(=O)C2CC2)C[C@@H]1C	-1.15
O=C(O)C1CCCCC1C(=O)N1CCN(S(=O)(=O)c2ccc(F)cc2)CC1 (centres undefined)	-12.7
COc1cc(C(=S)N2CCCCC2)ccc1OCC(=O)Nc1ccc(F)cc1	-33.6
O=C(NCCCC1CCCC1)C1CCC(=O)N(Cc2cccc(C(F)(F)F)c2)C1 (centres undefined)	8.67
COc1ccc(NC(=O)Nc2ccc3c(c2)C(=O)N([C@@H](C)CO)C[C@H](C)[C@H](CN(C)Cc2ccc(C(=O)O)cc2)OCCCC[C@H](C)O3)cc1	-1.97
O=C1NC[C@H](Cc2ccccc2)N(CC2CCN(CCCCc3ccccc3)CC2)C1=O	-14.5
O=C1[C@@H](Oc2ccccc2)[C@@H](c2ccncc2)N1c1ccccc1	7.85
COc1cccc(OCc2cc(C(=O)N(C)CCC3CCCCO3)no2)c1 (centres undefined)	-26.9
COc1cc(C(=S)N2CCCC2)ccc1OCc1ccc(C)cc1	-12.9
O=S(=O)(NCCC1=CCCCC1)c1ccc(Br)cc1	3.27
F[B-](F)(F)c1cnc2ccccc2c1	12.8
Cn1cccc1C(=O)OCC(=O)NC(=O)c1ccc(Cl)cc1	-5.5
C[C@H](CO)N1C[C@H](C)[C@@H](CN(C)C(=O)Nc2ccc(C(F)(F)F)cc2)OCCCC[C@H](C)Oc2ccc(NS(=O)(=O)c3cccs3)cc2C1=O	-1.02
Cc1noc(C)c1NC(=O)Nc1ccc2c(c1)C(=O)N([C@@H](C)CO)C[C@@H](C)[C@@H](CN(C)Cc1ccccc1)OCCCC[C@@H](C)O2	-5.3
CNC[C@@H]1OCCCC[C@H](C)Oc2ccc(NS(=O)(=O)c3c(C)noc3C)cc2C(=O)N([C@@H](C)CO)C[C@H]1C	-5.49
